# This is one part of a sample in which hits are shown more often than they occur.
# mHTT CaM bind – inhibitors of human mutant huntingtin-calmodulin interaction | AID 1671202 | hit rate 3.6% among 190,000 | AlphaScreen His-mHTT/GST-CaM binding, luminescence | inhibition, % at 15 µM | P42858;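 further: 0% = both proteins with DMSO and 100% = one protein alone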
# Pf apPOL block – Pf-apPOL DNA polymerase inhibition; inhibition, % at 10 µM; Recombinant Pf-apPOL, molecular beacon fluorescence, 1.5 h; hit rate 0.25% among 210,000; AID 1794808
# The depositor's hits bear a star; i = inactive; . = no result shown. No stated cut-off is given here; in the data, active means inhibition above about 50%; inactive means the rest.
SMILES,mHTT CaM bind,Pf apPOL block
Cc1ccc(NC(=O)c2cc3n(n2)CCCN(Cc2ccc(F)cc2)C3=O)cc1Cl,-5,-6
COc1cccc(C2=NN3C(C2)c2cccc(OC)c2OC3c2cc(OC)c(OC)c(OC)c2)c1 (stereo unspecified),48,-22
COCCCNC(=O)c1nc2ccccc2c(=O)n1N=CN(C)C,.,2
COc1ccc(C=C2Oc3c(ccc4c3CN(c3ccc5c(c3)OCO5)CO4)C2=O)cc1OC,59*,6
Cc1ccc(S(=O)(=O)c2cc3c(=O)n4ccccc4nc3n(Cc3ccco3)c2=N)cc1,52*,2
Cc1cccc(N2C(=O)CSC2c2cccc(C(F)(F)F)c2)c1 (stereo unspecified),-2,30
COc1ccc(OC)c(NC(=O)c2c(NC(=O)CN3CCCC(C)C3)sc3c2CCC3)c1 (stereo unspecified),-3,-10
N#CC1=C(N)SC(N)=C(C#N)C1c1cccc(Cl)c1,74*,4
O=C(O)c1cccc(NC2=CC(=NS(=O)(=O)c3ccc(F)cc3)c3ccccc3C2=O)c1,45,17
Cc1ccc([C@H]2C[C@H](n3cc(C4CC4)nn3)[C@@H](O)CN2Cc2cccs2)cc1,80*,-3
CC(C)CC(=O)Nc1nnc2ccccn12,10,-6
O=C1C(Nc2cccc(C(F)(F)F)c2)=C(N2CCOCC2)C(=O)c2ccccc21,66*,-10
O=C(c1n[nH]c2ccccc12)N1CCc2nc3cc(-c4ccccc4Cl)[nH]n3c(=O)c2C1,89*,21
Cc1cc(N2CCN(C)CC2)nc2ccc(NC(=O)/C=C/c3ccc4c(c3)OCO4)cc12,51*,-3
O=C(C1CCN(c2nc3cccnc3s2)CC1)N1CCN(c2ccccc2F)CC1,-1,-2
COc1cc(OC)c(NC(=O)C(Cl)(Cl)Cl)cc1Cl,-3,-1
Cn1c(=O)c2c(nc(NC3CCCCC3)n2Cc2ccc(Br)cc2)n(C)c1=O,15,-1
O=S1(=O)c2ccccc2S(=O)(=O)N1c1cccc(C(F)(F)F)c1,-1,-5
Cc1nc(C(=O)Nc2ccc(Oc3ccccc3)cc2)c(C)n1C1CCN(C)CC1,82*,-6
Cc1cc2c(N3CCCC(C(=O)NCCN4CCCCCC4)C3)nccc2s1 (stereo unspecified),100*,-5
Cc1ccc(-c2ccccc2N)o1,19,-1
O=C(CCc1ccccc1)NCC1CCN(c2ncccn2)CC1,-5,-9
Cc1[nH]cnc1CSCCNC(=O)c1ccc2c(c1)NC(=O)C1CCCCN21 (stereo unspecified),16,-2
c1ccc(-n2nnnc2SCc2ccc3c(c2)OCO3)cc1,-33,-7
COc1ccc(S(=O)(=O)NCC2CCCO2)cc1 (stereo unspecified),-7,.
SMILES,mHTT CaM bind,Pf apPOL block
CN(C)CCN(C(=O)CN1C(=O)c2ccccc2C1=O)c1nc2ccc(Cl)cc2s1,84*,-5
O=S(=O)(NN1CCOCC1)c1cc(S(=O)(=O)c2ccccc2)cs1,.,-7
CN(CCCNC(=O)c1csc2c1CCCC2)Cc1ccccc1,-5,1
Cc1cccc(NC(=O)C2CCCN(C(=O)c3cccc(Cl)c3)C2)c1 (stereo unspecified),29,3
CN1/C(=C/c2cccc[n+]2CCO)Sc2ccccc21,8,-1
COc1ccc(C2C(C#N)=C(N)OC3=C2C(=O)CC(c2ccccc2Cl)C3)cc1 (stereo unspecified),31,1
COc1cc(C2C(C#N)=C(N)Oc3n[nH]c(-c4cc(OC)c(OC)c(OC)c4)c32)ccc1O (stereo unspecified),10,-3
NC(=S)N/N=C/c1c2ccccc2cc2ccccc12,i,.
CC(=O)N1CC=C2C(C#N)=C(N)C(C#N)(C#N)C(c3cccc(Cl)c3)C2C1 (stereo unspecified),20,-8
C[C@@H]1CC=C[C@H]2[C@H]1C(=O)N(Cc1ccccc1)[C@H]2c1ccc(-c2ccc(F)cc2)cc1F,-4,-2
NC(=O)c1oc2ccccc2c1NC(=O)C1CCCN1S(=O)(=O)c1ccc(F)cc1 (stereo unspecified),67*,-6
Cc1cc(O)c(C=Nc2cc(Cl)ccc2O)cc1C,52*,-8
Cc1ccccc1C(=O)Nc1cnn(C)c(=O)c1N1CCCCC1,9,-5
O=C(COc1ccccc1)Nc1nnc(CSc2ccccc2)o1,0,-11
Cc1cc([N+](=O)[O-])ccc1-c1ccc(/C=C2/NC(=O)NC2=O)o1,54*,-4
Cc1[nH]nc2nc(SCC(=O)N3CCCC3)n(-c3cccc(Cl)c3)c(=N)c12,46,-8
C=CCc1ccccc1OCC(O)CN1CCN(c2cccc(Cl)c2)CC1 (stereo unspecified),99*,-2
CCOC(=O)c1ccc2nc(NC(=O)c3snnc3C)sc2c1,4,11
COCCCNC(=O)c1cccc(Cl)c1,-8,1
COc1cc(C=Nc2c(-c3ccc(O)c(OC)c3)nc3ccccn23)ccc1O,60*,7
O=C(Nc1nnc(CCS(=O)(=O)c2ccccc2)o1)C1COc2ccccc2O1 (stereo unspecified),65*,7
COCn1c(COc2cc(C)ccc2C(C)C)nc2ccccc21,-23,-4
Cc1ccnc(N2CCCC(C(=O)N3CC=C(c4ccccc4)CC3)C2)n1 (stereo unspecified),68*,-5
COc1ccc(Nc2ncc3c(n2)CCN(Cc2ccc(N(C)C)cc2)C3)c(OC)c1,36,-7
COc1ccc(N2CCN(C(=O)c3ccnc(-c4cccs4)c3)CC2)cc1,50*,-2
SMILES,mHTT CaM bind,Pf apPOL block
O=C(NCc1csc2ccccc12)c1ccc(Cl)cc1,.,0
CCn1c(/C(C#N)=C/c2ccc([N+](=O)[O-])cc2)nc2ccccc21,11,-2
NS(=O)(=O)c1ccc2nc(NC(=O)c3sc4ccccc4c3Cl)sc2c1,5,2
COc1cc(C)c(CN2CCCN(C)CC2)cc1C,4,-5
O=C(/C=C/c1ccc(-c2ccccc2)o1)c1ccco1,48,-1
O=S1(=O)C[C@@H](N2CCC(Cc3ccccc3)CC2)[C@H](COCc2ccccc2)N1,47,-7
CC1CCN(Cc2nc(C(=O)NC3CCCCC3)co2)CC1,-3,-2
O=C1CSC(c2ccc3c(c2)OCO3)N1c1ccc(Oc2ccccc2)cc1 (stereo unspecified),100*,-1
CC(=O)c1ccc2[nH]c3ccccc3c2c1,-4,3
CCCc1nc2cccnc2n1C1CCN(S(=O)(=O)c2c(C)nn(C)c2C)C1 (stereo unspecified),6,-3
O=C1C=CC(=NS(=O)(=O)c2ccc(F)cc2)c2ccccc21,100*,-4
COc1ccc(CN2COc3ccc4c(c3C2)OC(=Cc2ccco2)C4=O)cc1OC,53*,-15
O=C(c1cccs1)N1CCc2cc(-c3ccno3)ccc21,9,-15
CN(C)C(=O)c1cccc2c1NC(c1ccc(Cl)cc1Cl)C1CC=CC21 (stereo unspecified),4,-4
O=C(NC1CC2CC1N(C(=O)Cc1cccnc1)C2)c1ccccc1 (stereo unspecified),8,2
Cc1onc(-c2ccccc2)c1C1=N/C(=C/c2ccccc2F)C(=O)O1,2,7
COc1ccc(NC(=O)c2ccccc2Cl)c(OC)c1,-7,3

# Bioassay records from PubChem BioAssay.
